The values below come from PubChem BioAssay (NCI).

Holding throughout (test): NCI-60 one-dose screen, 48 h (100 = growth as untreated, 0 = no growth, -100 = all killed)
Assay [1] deals with SK-MEL-2 melanoma. Conditions: 10 µM unless noted.
Assay [2] concerns EKVX NSCLC. The conditions noted are these: 10 µM unless noted.
Assay [3] relates to SN12C renal. The conditions noted are these: 10 µM unless noted.
Assay [4] deals with UO-31 renal. The conditions noted are these: 10 µM unless noted.
Assay [5] concerns TK-10 renal. The conditions noted are these: 10 µM unless noted.
The subject of assay [6] is ACHN renal. The conditions noted are these: 10 µM unless noted.
Assay [7] concerns CAKI-1 renal. Conditions: 10 µM unless noted.
Assay [8] concerns A498 renal. Conditions: 10 µM unless noted.
For assay [9], the system named is CCRF-CEM leukemia. The conditions noted are these: 10 µM unless noted.
The test system of assay [10] is MOLT-4 leukemia. Conditions: 10 µM unless noted.
Assay [11] deals with SR leukemia. Conditions: 10 µM unless noted.
Assay [12] has as its system RPMI-8226 leukemia. The conditions noted are these: 10 µM unless noted.
In assay [13] the test system is OVCAR-8 ovarian. The conditions noted are these: 10 µM unless noted.
Assay [14] relates to OVCAR-5 ovarian. The conditions noted are these: 10 µM unless noted.
Assay [15] has as its system OVCAR-4 ovarian. Conditions: 10 µM.
The test system of assay [16] is SK-OV-3 ovarian. Conditions: 10 µM unless noted.
The subject of assay [17] is IGROV1 ovarian. Conditions: 10 µM unless noted.
In assay [18] the test system is OVCAR-3 ovarian. Conditions: 10 µM unless noted.
The subject of assay [19] is HS 578T breast. The conditions noted are these: 10 µM unless noted.
Assay [20] relates to NCI/ADR-RES ovarian. The conditions noted are these: 10 µM unless noted.

Molecules are shown by their SMILES. The panel holds about 83,000 compounds, 20% with a hit somewhere; the sample as a whole holds those more often.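 The endpoint reported here, percent growth, reads 100 for growth as untreated, 0 for no net growth and -100 for all cells dead.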 Values without a mark were called inactive. Active and inactive are the calls of the source. How the source made its calls: active means growth percent below 10; inactive means the rest.

With `Oc1c(CNCCNCc2cc(Cl)cc(Cc3ccccc3)c2O)cc(Cl)cc1Cc1ccccc1`, the growth was 27.1% in [1]; 24% in assay [2]; 19.1% in assay [3]; -20% (active) in [4]; 36.8% in assay [5]; 10.3% in assay [6]. Moreover, the growth in assay [7] was 6.39% (active); in [8] it was 36.2%; in assay [9] it was 8.47% (active); in assay [10], 18.2%; in assay [11], 5.69% (active); in assay [12], 20.8%. The growth in [13] was 14.3%; in assay [14], 52.9%; in assay [15] it was 27.1%; in assay [16], 15.4%; in assay [17], 12.8%; in assay [18], 29.5%. The growth in assay [19] is 40.7%; in assay [20], 8.69% (active).
Regarding `O=C(CCN1CCCCC1)c1ccc2ccccc2c1`, the growth is 102% in assay [1]; 112% in [2]; 96.7% in assay [3]; 77.1% in assay [4]; 94.5% in [5]; 116% in assay [6]. The growth in assay [7] is 98.1%; in assay [8], 93.5%; in assay [9] it was 92.3%; in [10], 108%; in [11] it was 103%; in assay [12] it was 77.5%. The growth in [13] is 99.9%; in assay [14], 117%; in [15] it was 114%; in assay [16] it was 105%; in assay [17], 104%; in assay [18], 98.6%. In addition, the values for the growth in [19] and in [20] were 104% and 109%, respectively.
On to `Oc1cc(Nc2ccnc3cc(Cl)ccc23)c2ncccc2c1`, for which the growth in assay [1] was 94.4%; in assay [2], 98.5%; in [3] it was 79.3%; in assay [4], 44.4%; in assay [5], 109%; in assay [6] it was 71.1%. Besides, the growth in [7] was 86.2%; in assay [8], 100%; in assay [9], 67.9%; in assay [10], 68.9%; in assay [11] it was 37%; in [12] it was 53.5%. Moreover, the growth was 70.3% in assay [13]; 104% in [14]; 44.4% in assay [15]; 85.4% in assay [16]; 94.3% in assay [17]; 81% in assay [18]. In addition, the values for the growth in assay [19] and in [20] were 62.1% and 51.8%, respectively.
With `CC(=O)Nc1ccc(C=Nc2ccc3ccccc3c2)cc1`, the growth in [1] was 121%; in assay [2], 116%; in assay [3] it was 99%; in assay [4], 98.5%; in [5], 106%; in assay [6] it was 118%. Further, the growth in assay [7] was 47.4%; in [8], 108%; in assay [9], 93%; in assay [10], 100%; in assay [11], 104%; in assay [12] it was 101%. Moreover, the growth was 108% in assay [13]; 117% in assay [14]; 108% in assay [15]; 109% in assay [16]; 105% in assay [17]; 122% in [18]. In assay [20], the growth is 115%.
With `Nc1cc(C(=O)O)[nH]c(=S)n1`, the growth in assay [1] is 98.9%; in assay [2], 92.6%; in assay [3], 99.7%; in assay [4] it was 87.5%; in [5], 93.4%; in assay [6], 103%. The growth was 94.9% in assay [7]; 101% in [8]; 94.5% in assay [9]; 101% in [10]; 94.2% in assay [11]; 95% in assay [12]. For the same molecule, the growth in [13] is 101%; in assay [14] it was 96.1%; in assay [15] it was 105%; in assay [16] it was 115%; in assay [17], 95.4%; in [19], 98.1%. Also, the growth in assay [20] is 100%.
Take `CN(C)CCOc1ccc(/C(=C(/CCCl)c2ccccc2)c2ccccc2)cc1`: the growth in assay [1] is 48.5%; in assay [2], 30%; in assay [3], 23.7%; in assay [4], 26.5%; in assay [5] it was 49.8%; in assay [6], 30.1%. Further, the growth in assay [7] was 30.8%; in [8], 65.7%; in [9] it was -6.69% (active); in [10] it was -4.84% (active); in assay [11], -17% (active); in assay [12] it was -11.4% (active). The growth in assay [13] is 26.7%; in assay [14], 47%; in assay [15] it was 32.9%; in assay [16], 33.6%; in assay [17], 30.5%; in assay [18], 12.9%. Further, in [20], the growth is 14.1%.
In the case of `CCCCCCCCCCCCNC(=S)N/N=C/c1ccccc1O`, the growth in assay [1] was 80.8%; in assay [2], 89.1%; in assay [3], 69.4%; in assay [4] it was 37.6%; in assay [5] it was 128%; in assay [6] it was 77.1%. The growth was 65.4% in assay [7]; 94.3% in assay [8]; 46.1% in assay [9]; 52.4% in assay [10]; 44% in [11]; 55.4% in assay [12]. In addition, the growth was 77.9% in assay [13]; 99.1% in assay [14]; 65.2% in assay [15]; 102% in assay [16]; 65.1% in assay [17]; 91.7% in assay [19]. Moreover, the growth in assay [20] was 77.1%.
Take `COc1ccc(C(=O)/C=C/c2ccccn2)c(O)c1`: the growth in assay [1] was 89.6%; in [2], 94.2%; in [3], 77.8%; in assay [4], 53.1%; in assay [5], 92.4%; in [6] it was 45%. Moreover, the growth in assay [7] is 61.3%; in assay [8], 91.3%; in [9] it was 10.4%; in assay [10], 74.2%; in assay [11], -1.93% (active); in assay [12] it was 6.35% (active). Further, the growth was 92.6% in assay [13]; 96.3% in [14]; 92.1% in assay [15]; 98.6% in assay [16]; 46.8% in assay [17]; 87.5% in assay [19]. The growth in assay [20] is 94%.
